System: T1, AMPK-alpha1
T1 construct: gene PRKAA1
Conditions: concentration: 1 μM, replicates: in singlicate; n = 1
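Further: KINOMEscan kinase panel screen.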

Compound | %Inh [%]
N#Cc1ccc(-c2cc(-c3c[nH]nc3-c3ccccn3)ccn2)cc1 [GW693028] | 0
O=C(Nc1n[nH]c2cc(-c3cccc(F)c3)ccc12)C1CC1 [SB-735464] | 10
COc1cc2c(cc1OC[C@@H](O)CO)ncc1c3ccc(C#N)cc3[nH]c21 | 0
CCCCCc1nc2c(N)ncnc2n1CCCCC [SKF-97255] | 3
Cc1cccc(Cn2ccn3c(=O)cc(N4CCOCC4)nc23)c1 [GSK2297542] | 1
CCn1cnc2c(N)ncnc21 [GW345098] | 29
Cn1ccc2ncnc(Oc3ccc(NC(=O)Nc4ccncc4)c(Cl)c3)c21 | 0
Cn1cc(-c2ccc3c(c2)CCN3C(=O)Cc2ccccc2Cl)c2c(N)ncnc21 [GSK2608885] | 2
Cl.Nc1ncnc2occ(-c3ccc(NC(=O)Nc4cc(C(F)(F)F)ccc4F)cc3)c12 [SB-707548] | 5
Cc1ccc(C(=O)NCC(N)=O)cc1-n1c(C)cc(OCc2ccc(F)cc2F)c(Br)c1=O | 30
NCC(NC(=O)c1cc(-c2cn[nH]c2)c(-c2ccnc3[nH]ccc23)s1)c1ccccc1.O=C(O)C(F)(F)F.O=C(O)C(F)(F)F (stereo not shown) [GSK1325775] | 17
CN(C(=O)c1ccc(-c2cc(-c3c[nH]nc3-c3ccccn3)ccn2)cc1)C1CCOCC1 [GW810083] | 0
Cc1nnc(-c2ccc(C)c(-c3ccc(C(=O)Nc4ccc(NS(C)(=O)=O)cc4)cc3)c2)o1 [GW702865] | 17

— PMC5540273 (PLoS ONE, 2017)
